Reference: PubChem BioAssay (Tox21)
Records with an inconclusive call do not appear. The source made the active and inactive calls. Unless noted, calls come from the whole dose curve; as a rule, active = well fitted curve in the direction sought with a large enough effect in the repeat runs; inconclusive = weak or mixed curves; inactive = no such curve, though single readings can be large; an effect the other way counts as inactive or inconclusive.

Tests used:
[1] = qHTS assay to identify small molecule antagonists of the glucocorticoid receptor (GR) signaling pathway - cell viability counter screen (AID 720693); note: nearly all actives have a fitted effect of over 55% in size
[2] = qHTS assay for identifying genotoxic compounds that show differential cytotoxicity against isogenic chicken DT40 cell lines with known DNA damage response pathways - wild type cell line (AID 743012); note: nearly all actives have a fitted effect of over 60% in size
In short: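 Cytotoxicity in repair-proficient parental chicken DT40 cells serves as the comparator for Rad54/Ku70- and Rev3-deficient lines. Cells were exposed to compounds for 40 h at 37 C/5% CO2, and ATP-based luminescence (CellTiter-Glo) measured viability.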

[3] = qHTS assay for identifying genotoxic compounds that show differential cytotoxicity against isogenic chicken DT40 cell lines with known DNA damage response pathways - Rev3 mutant cell line (AID 743014); note: nearly all actives have a fitted effect of over 55% in size
[4] = qHTS assay for identifying genotoxic compounds that show differential cytotoxicity against isogenic chicken DT40 cell lines with known DNA damage response pathways - Rad54/Ku70 mutant cell line (AID 743015); note: nearly all actives have a fitted effect of over 60% in size
[5] = qHTS assay to identify small molecule antagonists of the androgen receptor (AR) signaling pathway - cell viability counter screen (AID 743033; note: nearly all actives have a fitted effect of over 45% in size)
[6] = target: Androgen receptor (Homo sapiens) (UniProt P10275); assay: qHTS assay to identify small molecule antagonists of the androgen receptor (AR) signaling pathway (AID 743035; active = well fitted inhibition curve with a large enough effect in the signal ratio in the repeat runs, not every such curve was filed as active; the % refers to the signal ratio)
In short: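 Steps: seed AR-UAS-bla GripTite HEK293 cells, incubate 4 h at 37C; pin in test compound, then add agonist R1881; incubate 16 h at 37C; add LiveBLAzer B/G FRET substrate, 2 h at room temperature; read fluorescence.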

[7] = target: Androgen receptor (Homo sapiens) (UniProt P10275); assay: qHTS assay to identify small molecule agonists of the androgen receptor (AR) signaling pathway (AID 743036; active = well fitted activation curve with a large enough effect in the signal ratio in the repeat runs, with a control signal flat, not every such curve was filed as active; the % refers to the signal ratio)
In short: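 In this Tox21 qHTS, 2,000 HEK293 AR-bla cells per well were incubated with compounds for 16 h at 37C and 5% CO2. Fluorescence intensity was recorded 2 h after adding LiveBLAzer B/G FRET substrate at room temperature.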

[8] = target: Androgen receptor (Homo sapiens) (UniProt P10275); assay: qHTS assay to identify small molecule agonists of the androgen receptor (AR) signaling pathway using the MDA cell line (AID 743040; note: nearly all actives have a fitted effect of over 20% in size)
In short: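 Cell-based luciferase reporter: MDA-kb2, MMTV promoter (AR + GR response elements). 16 h compound exposure at 37C; ONE-Glo, 30 min RT, luminescence.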

[9] = qHTS assay to identify small molecule antagonists of the androgen receptor (AR) signaling pathway using the MDA cell line - cell viability counter screen (AID 743041; note: nearly all actives have a fitted effect of over 45% in size)
In short: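 In this qHTS counter assay, fluorescence intensity after CellTiter-Fluor addition indicated viability of MDA-kb2 AR-luc cells given compounds and R1881 for 16 h at 37C.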

[10] = target: Androgen receptor (Homo sapiens) (UniProt P10275); assay: qHTS assay to identify small molecule antagonists of the androgen receptor (AR) signaling pathway using the MDA cell line (AID 743042; note: nearly all actives have a fitted effect of over 55% in size)
In short: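 MDA-kb2 cells (human breast carcinoma, stably carrying an MMTV-luciferase reporter responsive to AR and GR) were plated at 3,000 cells/well and preincubated 5 hr at 37C, then given compound plus R1881 agonist for 16 h. ONE-Glo luminescence was read.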

[11] = qHTS assay to identify small molecule antagonists of the thyroid receptor (TR) signaling pathway - cell viability counter screen (AID 743064); note: nearly all actives have a fitted effect of over 50% in size
In short: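 Counter screen for cytotoxicity: compound plus T3 (1 nM final) on GH3.TRE-Luc cells, 23.5 h at 37 °C, then fluorescence viability readout with CellTiter-Fluor.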

[12] = qHTS assay to identify small molecule antagonists of the thyroid receptor (TR) signaling pathway (AID 743065); note: series mostly up to about 70 µM; nearly all actives have a fitted effect of over 55% in size
In short: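 GH3.TRE-Luc rat pituitary cells carrying two TR response elements driving luciferase were plated for 4 h, given compound plus 1 nM T3 (final), and incubated 23.5 h at 37 C. ONE-Glo luminescence measured reporter inhibition; CellTiter-Fluor fluorescence tracked cytotoxicity.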

[13] = test system: thyroid hormone receptor (rat, GH3 cells); assay: qHTS assay to identify small molecule agonists of the thyroid receptor (TR) signaling pathway (AID 743066; calls by dose curve)
[14] = target: Estrogen receptor (Homo sapiens) (UniProt P03372); assay: qHTS assay to identify small molecule antagonists of the estrogen receptor alpha (ER-alpha) signaling pathway (AID 743069; active = well fitted curve in the direction sought with a large enough effect in the signal ratio in the repeat runs, not every such curve was filed as active; the % refers to the signal ratio)
In short: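 A 17beta-estradiol challenge was applied right after compound transfer to ER-alpha-UAS-bla HEK293 cells previously kept in charcoal-stripped serum. Plates stood 18 hr at 37C and 5% CO2; fluorescence was read following 2 hr FRET substrate loading at room temperature.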

[15] = qHTS assay to identify small molecule antagonists of the estrogen receptor alpha (ER-alpha) signaling pathway - cell viability counter screen (AID 743074; calls by dose curve;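 note: HEK293 cells carrying ER-alpha-UAS-bla reporter stimulated with 17beta-estradiol; nearly all actives have a fitted effect of over 45% in size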)
[16] = target: Estrogen receptor (Homo sapiens) (UniProt P03372); assay: qHTS assay to identify small molecule agonists of the estrogen receptor alpha (ER-alpha) signaling pathway (AID 743075; calls by dose curve;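 note: HEK293 GripTite cells with ER-alpha and UAS-driven beta-lactamase reporter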)
[17] = target: Estrogen receptor (Homo sapiens) (UniProt P03372); assay: qHTS assay to identify small molecule agonists of the estrogen receptor alpha (ER-alpha) signaling pathway using the BG1 cell line (AID 743079); note: nearly all actives have a fitted effect of over 20% in size
[18] = qHTS assay to identify small molecule antagonists of the estrogen receptor alpha (ER-alpha) signaling pathway using the BG1 cell line (AID 743080; calls by dose curve;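 note: BG1 cells stimulated with 17beta-estradiol alongside compound; series mostly up to about 70 µM; nearly all actives have a fitted effect of over 25% in size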)
In short: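 Quantitative HTS on the Tox21 10K library: BG1 cells with endogenous ER-alpha and ERE-luciferase reporter, 17beta-estradiol stimulation, 21.5 h compound exposure, luminescence endpoint with parallel fluorescence cytotoxicity counter-read.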

[19] = qHTS assay to identify small molecule antagonists of the estrogen receptor alpha (ER-alpha) signaling pathway using the BG1 cell line - cell viability counter screen (AID 743081);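 note: compound given together with 17beta-estradiol as the ER stimulus; series mostly up to about 70 µM; nearly all actives have a fitted effect of over 45% in size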
Aromatase (Homo sapiens) = Aromatase (Homo sapiens) (UniProt P11511); assay: qHTS assay to identify aromatase inhibitors (AID 743083)

Measured: Potency

Aromatase (Homo sapiens), sequence (P11511 whole entry, looked up): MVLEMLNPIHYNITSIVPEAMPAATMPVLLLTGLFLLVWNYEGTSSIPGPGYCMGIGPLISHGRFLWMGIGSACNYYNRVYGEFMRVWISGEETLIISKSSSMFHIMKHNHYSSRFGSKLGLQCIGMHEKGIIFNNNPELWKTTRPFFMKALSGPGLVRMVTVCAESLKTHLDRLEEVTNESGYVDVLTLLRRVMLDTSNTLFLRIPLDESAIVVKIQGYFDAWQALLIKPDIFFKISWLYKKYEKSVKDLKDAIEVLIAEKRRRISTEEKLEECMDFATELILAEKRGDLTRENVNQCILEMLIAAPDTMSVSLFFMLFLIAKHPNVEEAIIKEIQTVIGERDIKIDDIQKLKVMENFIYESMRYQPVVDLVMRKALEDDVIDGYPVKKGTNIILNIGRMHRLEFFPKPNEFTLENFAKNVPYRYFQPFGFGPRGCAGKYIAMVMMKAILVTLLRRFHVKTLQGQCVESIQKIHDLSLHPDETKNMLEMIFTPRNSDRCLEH
Androgen receptor (Homo sapiens), sequence (P10275 whole entry, looked up): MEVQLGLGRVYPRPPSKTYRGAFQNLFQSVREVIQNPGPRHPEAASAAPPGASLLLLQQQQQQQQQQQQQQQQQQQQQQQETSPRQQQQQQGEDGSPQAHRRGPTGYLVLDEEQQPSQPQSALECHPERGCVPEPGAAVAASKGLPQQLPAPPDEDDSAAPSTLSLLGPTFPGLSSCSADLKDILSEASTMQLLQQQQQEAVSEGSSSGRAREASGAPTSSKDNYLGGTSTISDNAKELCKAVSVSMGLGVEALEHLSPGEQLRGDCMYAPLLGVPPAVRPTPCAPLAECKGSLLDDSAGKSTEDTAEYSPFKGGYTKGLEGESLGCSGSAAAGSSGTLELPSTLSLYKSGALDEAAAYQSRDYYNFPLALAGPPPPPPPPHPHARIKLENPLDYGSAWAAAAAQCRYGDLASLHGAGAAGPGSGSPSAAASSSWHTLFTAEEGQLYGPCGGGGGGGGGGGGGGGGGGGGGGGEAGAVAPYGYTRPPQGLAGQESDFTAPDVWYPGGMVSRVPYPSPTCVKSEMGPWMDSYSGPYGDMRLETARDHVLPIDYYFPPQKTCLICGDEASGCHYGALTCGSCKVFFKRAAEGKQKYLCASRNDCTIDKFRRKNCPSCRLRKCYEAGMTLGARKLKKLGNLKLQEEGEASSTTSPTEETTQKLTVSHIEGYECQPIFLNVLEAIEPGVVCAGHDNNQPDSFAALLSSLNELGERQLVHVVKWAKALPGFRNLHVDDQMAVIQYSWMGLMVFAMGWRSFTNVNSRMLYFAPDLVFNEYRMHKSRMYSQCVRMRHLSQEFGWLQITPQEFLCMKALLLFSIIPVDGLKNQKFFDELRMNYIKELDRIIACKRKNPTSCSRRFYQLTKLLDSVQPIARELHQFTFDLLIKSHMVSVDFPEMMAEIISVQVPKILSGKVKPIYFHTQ
Estrogen receptor (Homo sapiens), sequence (P03372 whole entry, looked up): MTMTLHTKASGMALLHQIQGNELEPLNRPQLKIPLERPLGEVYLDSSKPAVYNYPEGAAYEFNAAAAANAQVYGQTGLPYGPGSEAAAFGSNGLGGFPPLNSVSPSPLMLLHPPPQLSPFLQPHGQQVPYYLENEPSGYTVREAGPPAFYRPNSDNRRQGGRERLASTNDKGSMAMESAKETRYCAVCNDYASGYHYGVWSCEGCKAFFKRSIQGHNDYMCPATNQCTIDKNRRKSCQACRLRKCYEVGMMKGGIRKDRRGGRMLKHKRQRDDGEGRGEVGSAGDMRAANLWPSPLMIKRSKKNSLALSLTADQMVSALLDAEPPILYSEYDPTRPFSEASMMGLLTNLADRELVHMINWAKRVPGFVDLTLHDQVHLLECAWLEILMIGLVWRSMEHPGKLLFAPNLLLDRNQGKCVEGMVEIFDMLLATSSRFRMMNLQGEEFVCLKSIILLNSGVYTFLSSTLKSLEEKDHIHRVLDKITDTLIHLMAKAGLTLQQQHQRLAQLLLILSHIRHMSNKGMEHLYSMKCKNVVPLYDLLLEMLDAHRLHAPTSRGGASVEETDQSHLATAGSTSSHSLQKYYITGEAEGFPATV

O=C(O)c1cc(Cl)cc([N+](=O)[O-])c1Cl
inactive: [1] | [2] | [3] | [4] | [5] | [6] | [7] | [8] | [9] | [10] | [11] | [12] | [13] | [14] | [15] | [16] | [17] | [18] | [19] | Aromatase (Homo sapiens)

CN(C)CCOCCO
inactive: [1] | [2] | [3] | [4] | [5] | [9] | [11] | [12] | [13] | [14] | [15] | [16] | [17] | [18] | [19] | Aromatase (Homo sapiens)

COc1ccc(OC)c(Cl)c1
inactive: [1] | [2] | [3] | [4] | [5] | [7] | [8] | [9] | [10] | [11] | [12] | [13] | [15] | [19] | Aromatase (Homo sapiens)

COc1ccc2c(c1)C(=O)N(CCc1ccc(S(=O)(=O)NC(=O)NC3CCCCC3)cc1)C(=O)C2(C)C
inactive: [1] | [2] | [3] | [4] | [5] | [6] | [7] | [8] | [9] | [10] | [11] | [12] | [13] | [14] | [15] | [16] | [17] | [18] | Aromatase (Homo sapiens)

CC(S)C(=O)NCC(=O)O (stereo not drawn)
inactive: [1] | [2] | [3] | [4] | [5] | [6] | [7] | [8] | [9] | [10] | [11] | [12] | [13] | [15] | [19] | Aromatase (Homo sapiens)

CCCC(=O)C(C)=O
inactive: [1] | [2] | [3] | [4] | [5] | [9] | [11] | [12] | [13] | [14] | [15] | [16] | [17] | [18] | [19] | Aromatase (Homo sapiens)

CCCCCCCCOS(=O)(=O)O
inactive: [1] | [2] | [3] | [4] | [5] | [9] | [11] | [12] | [13] | [14] | [15] | [16] | [17] | [18] | [19] | Aromatase (Homo sapiens)

CC(=O)OC(C)OC(=O)C(C)c1ccc(-c2ccccc2)c(F)c1 (stereo not drawn)
inactive: [1] | [2] | [3] | [4] | [5] | [6] | [7] | [8] | [9] | [10] | [11] | [12] | [13] | [14] | [15] | [16] | [17] | [18] | [19] | Aromatase (Homo sapiens)
